# Results from PubChem BioAssay AID1578 (Sanford-Burnham Center for Chemical Genomics, 2009).
# The whole screen tested about 290,000 compounds, of which about 3,000 (1%) were called active. The sample holds actives, similar compounds and a random draw of the others, so the mix is not that of the screen. Unmarked numbers belong to inactive results. Rule as the data show it: active = inhibition mostly above about 36% (no sharp cut-off); inactive = mostly below about 34%.
# Assay: NOD1 signaling inhibitors, primary screen, cell-based, luminescence, uHTS (AID 1578);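 also: HEK-293T reporter cells stimulated with the NOD1 agonist gamma-tri-DAP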
# Details: NOD1-driven NF-kB luciferase reporter cells, at 4 µM, hits give high values
row,Structure (SMILES),inhibition
1,CC1=C(C(=O)OCc2ccccc2)C(c2ccccc2OC(F)F)NC(=O)N1 (stereo unspecified),11.1%
2,COc1ccccc1-c1noc(-c2cc(OC)c(OC)c(OC)c2)n1,-24%
3,O=[N+]([O-])c1cccc(-c2nc(-c3cccs3)c(-c3cccs3)[nH]2)c1,26.4%
4,COCC(C)n1c(SC(C)C(=O)NC2CCCCC2C)nc2ccccc2c1=O (stereo unspecified),-27.1%
5,COC(=O)c1sc(SC)c(S(=O)(=O)C(C)C)c1N/N=C(\C#N)C(=O)c1ccccc1,-8.9%
6,CC(=O)N1CC(C)Sc2ccc(S(=O)(=O)N3CCCCC3)cc21 (stereo unspecified),6.9%
7,N#CC1=C(S)N(c2ccc(F)cc2)C(c2ccco2)NC1=O (stereo unspecified),-47.2%
8,C=CCOc1ccc2ccccc2c1CNCCCN1CCOCC1,10%
9,COc1ccc(C(=O)NCCN2C(=O)S/C(=C\c3cccnc3)C2=O)cc1[N+](=O)[O-],1.6%
10,CN(Cc1ccccc1)c1ncnc2sccc12,32.5%
11,CC(NC(=O)C1CC=CCC1C(=O)O)C1CC2CCC1C2 (stereo unspecified),-30.7%
12,Oc1ccc(Nc2ncnc3ccccc23)cc1,4.4%
13,Cc1ccccc1N(C(=O)c1ccccn1)C(C(=O)NCc1ccccc1)c1ccncc1 (stereo unspecified),-21.2%
14,CN1C(=O)c2cccc(NC(=O)CCc3ccccc3)c2C1=O,-23%
15,O=C(c1ccc(Cl)c(S(=O)(=O)N2CCCCC2)c1)N1CCCCC1,-30.5%
16,Cc1oc(-c2cc(F)ccc2F)nc1CN1CCN(c2cnccn2)CC1,-26%
17,Cc1cc(C(=O)NC2CC(C)(C)Cc3c2cnn3-c2ccccc2C)c(C)o1 (stereo unspecified),-10.6%
18,Cc1cc2oc(=O)cc(C)c2cc1NC(=O)CCl,42.5% (active)
19,CCOC(=O)c1ccc(NC(=O)C2(c3ccccc3)CCCC2)cc1,14%
20,CC(CC(=O)Nc1ncc([N+](=O)[O-])s1)c1ccccc1 (stereo unspecified),-19.5%
21,COc1ccc(N=Nc2ccc(O)c3ncccc23)cc1,108% (active)

row,Structure (SMILES),inhibition
1,COc1cccc(NC(=S)N2C3CCCC2CC(NC(=O)C2CC2)C3)c1 (stereo unspecified),-11.4%
2,COCc1cc(C)nc(SCc2ccc([N+](=O)[O-])cc2)c1C#N,9.9%
3,O=C(c1ccc2nc(-c3ccco3)c(-c3ccco3)nc2c1)N1CCN(c2ccccc2)CC1,3.4%
4,COc1cc(NC(C)=O)ccc1-c1cc2ccccc2oc1=O,34.7%
5,N#CC1=C(N)Oc2ccc3ccc(O)cc3c2C1c1cccnc1 (stereo unspecified),-18.7%
6,O=C(c1ccco1)N(Cc1ccco1)Cc1cc2ccccc2[nH]c1=O,5.8%
7,Cc1ccc(-c2cn3nc(C)c(C)nc3n2)cc1,46.8%
8,Cc1cc(C(=O)CSc2nnc3ccccn23)c(C)n1-c1ccccc1,82% (active)
9,CCC(CC)c1nnc(NC(=O)c2cccc(S(=O)(=O)N3CCc4ccccc43)c2)s1,56.8%
10,N#C/C(=C(/O)COC(=O)Cc1c[nH]c2ccccc12)c1nc2ccccc2[nH]1,-14.1%
11,CCOC(=O)c1c(C)[nH]c(C2=NNC(=Nc3ccc(OCC)cc3)SC2)c1C,-31.6%
12,O=C(CSc1nnc(CNC(=O)c2ccccc2)o1)NCCc1ccccc1,72% (active)
13,Cc1cc(C(=O)COC(=O)c2ccc(O)cc2)c(C)n1Cc1ccco1,-37.3%
14,CC(=O)NC(CC(=O)Oc1ccc(C)cc1Br)c1ccccc1 (stereo unspecified),-28.4%
15,N#Cc1cc([N+](=O)[O-])ccc1NCC1CCCO1 (stereo unspecified),-26.2%
16,COc1cc(OC)cc(C(=O)NNC(=S)NC2CC2)c1,-35.8%
17,FC(F)(F)c1cc(-c2ccccc2)nc(N2CCCCCC2)n1,37.9% (active)
18,NC(=O)C1CCN(C(=O)c2ccc3nc(N4CCCCC4)sc3c2)CC1,-2.5%
19,c1ccc2c(c1)oc1c(NCc3ccc4c(c3)OCO4)ncnc12,66.2% (active)
20,COCCNC(=O)c1ccc(C)c(NC(=O)C2=C(C)OCCS2)c1,-9.9%
21,CC1CCCN(c2nc3ccccc3nc2C(C#N)S(=O)(=O)c2ccccc2)C1 (stereo unspecified),102% (active)

row,Structure (SMILES),inhibition
1,CCN(CC)Cc1c(C(=O)N/N=C/c2ccc(OCc3ccccc3C)cc2)nnn1-c1nonc1N,-6.7%
2,Cc1ccc(CN2C3=NCCCN3c3ccccc32)cc1,-29.5%
3,Cc1ccc(NC(=O)C2CCN(S(=O)(=O)c3ccc4c(c3)NC(=O)C(C)S4)CC2)cc1C (stereo unspecified),6.5%
4,Cc1nn(-c2ccccc2)nc1C(=O)NNC(=O)c1ccc(C(F)(F)F)cc1,-5.6%
5,COc1ccc(-c2nnc3sc(C4CCCCC4)nn23)cc1OC,9.5%
6,Cc1nn(CC(=O)N2CCN(C)CC2)c(=O)c2c1sc1ccccc12,-7.7%
7,CCOC(=O)C1(CCCc2ccccc2)CCN(C(=O)c2cnc(C)cn2)CC1,2.2%
8,O=C(CCl)Nc1c[nH]c(=O)[nH]c1=O,-31.2%
9,O=C(CNC(=O)c1cccs1)NCCN1CCN(Cc2ccccc2)CC1,-22.6%
10,c1ccc2c(c1)ncn2Cc1nnc2sc(-c3ccc4c(c3)OCO4)nn12,-4.4%
11,COc1ccc(CN(CC(=O)NCc2ccco2)C(=O)CCC(=O)Nc2ccccn2)cc1,-20.6%
12,N#Cc1c(Nc2ccccc2)sc(C(=O)c2ccccc2)c1N,0.9%
13,CCCCC(=O)NC(c1cccs1)c1cc(Cl)c2cccnc2c1O (stereo unspecified),-31.4%
14,COc1cc2cc(Br)cc(Br)c2nc1C,37.7%
15,CC(C)=NOc1cc(NC(=O)CCl)cc([N+](=O)[O-])c1,89.5% (active)
16,COc1ccc(CC(=O)N/N=C\c2cc(Br)c(O)c(Br)c2)cc1,17%
17,Fc1cccc2sc(Nc3nnc(-c4ccco4)o3)nc12,104% (active)
18,O=C1c2ccccc2C2=Nc3ccccc3SC(c3ccccc3F)C12 (stereo unspecified),36.8%
19,CCOc1cccc(=O)c2c(C)n(-c3ccc(C(=O)O)cc3)c(C)c12,-22.7%
